From PubChem BioAssay
This is one part of a sample in which hits are shown more often than they occur.
SF-1 inh – blocks the human nuclear receptor SF-1. inhibition, % at 10 µM. Q13285. CHO-K1 Gal4-SF-1 LBD luciferase reporter. hit rate 0.55% among 65,000;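 active = inhibition above the mean inhibition of all tested compounds plus 3 SD, cut at about 48% in these data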
Target sequence (Q13285 whole entry, looked up, the tested form may be a part): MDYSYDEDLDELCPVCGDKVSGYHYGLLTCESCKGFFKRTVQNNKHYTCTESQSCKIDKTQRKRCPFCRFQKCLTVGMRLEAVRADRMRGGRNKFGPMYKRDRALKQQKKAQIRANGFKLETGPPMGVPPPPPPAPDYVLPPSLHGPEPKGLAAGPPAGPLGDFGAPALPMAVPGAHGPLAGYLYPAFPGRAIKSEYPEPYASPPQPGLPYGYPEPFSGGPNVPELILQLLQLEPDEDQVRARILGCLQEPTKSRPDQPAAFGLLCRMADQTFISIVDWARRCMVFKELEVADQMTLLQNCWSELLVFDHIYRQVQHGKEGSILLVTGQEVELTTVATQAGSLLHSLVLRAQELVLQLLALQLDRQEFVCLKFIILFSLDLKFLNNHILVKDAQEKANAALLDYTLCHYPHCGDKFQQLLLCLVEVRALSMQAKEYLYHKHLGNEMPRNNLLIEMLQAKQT
A number is an active result; . = inactive.

SMILES	SF-1 inh
CCn1nc(-c2cccs2)nc2c(=O)n(C)c(=O)nc1-2	96
CC12CCCCC1=[N+]([O-])CN2O (stereo not drawn)	.
Cc1c2cnn(CC(=O)N3CCC4(CC3)OCCO4)c(=O)c2c(C)n1Cc1ccccc1F	.
COc1ccccc1-n1c(-c2ccoc2)nc2ccccc2c1=O	.
C=C1N2CCC(CC2)C1(O)c1ccccc1C (stereo not drawn)	.
COc1cc2nc(CN3CC=C(c4ccccc4)CC3)[nH]c(=O)c2cc1OC	88
CCN(CC)CCN=Cc1c(O)n(CCC2=CCCCC2)c(=O)[nH]c1=O	.
Cc1cnn(C2CCN(C)CC2)c1N	.
O=C(c1cccs1)C1CN2CCC1CC2 (stereo not drawn)	.
N[C@@H](Cc1c[nH]c2ccccc12)c1nnc(SCc2ccc(F)cc2)o1	.
